Data on 86 sequences can be found in the supplement of paper PMC4166925.

± gives the standard deviation of the averaged measurements. In all, about 33,000 sequences were measured (“E-score (dimensionless, -0.5 to 0.5)”: median about -0.049, highest 2% from about 0.37 on). This excerpt belongs to a sample that is enriched for the highest values.
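Further: 200 nM protein in PBS on universal arrays averaged over duplicate arrays.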

The subject of this assay is T1, PmTbr T-box DNA-binding domain (GST fusion).
T1 sequence: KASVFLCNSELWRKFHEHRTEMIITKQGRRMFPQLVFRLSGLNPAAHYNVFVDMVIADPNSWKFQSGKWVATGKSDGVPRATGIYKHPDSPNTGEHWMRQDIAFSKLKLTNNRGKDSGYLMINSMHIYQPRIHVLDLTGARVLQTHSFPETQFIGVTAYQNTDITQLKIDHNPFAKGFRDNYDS
The assay is described as follows: PBM E-score of 8-mer (E-score (dimensionless, -0.5 to 0.5)); Tbr is Tbrain of the sea star Patiria miniata (Pm) or the sea urchin Strongylocentrotus purpuratus (Sp); higher = stronger binding preference. To be noted: the construct has about 5 more residues each side. Here is the method: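 Universal protein-binding microarray (Agilent AMADID 016060, 60-bp probes with a 35-bp variable region) incubated with 200 nM GST-fused Patiria miniata Tbr T-box DNA-binding domain (residues 272-466) in PBS pH 7.5. Scored for every ungapped 8-mer (given with its reverse complement) by the Universal PBM Analysis Suite as E-score (modified Wilcoxon-Mann-Whitney enrichment, range -0.5 to 0.5; >0.45 counts as bound) and Z-score of median probe intensity. Two replicate arrays (datasets 1 and 2).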
Take CCACCCTA: the “PBM E-score of 8-mer” value is 0.0728 ± 0.0043. To AAATAACC belongs 0.0174 ± 0.057. As for CTCCTAGC, the “PBM E-score of 8-mer” value amounted to 0.0648 ± 0.041.

Consider AGTGACCA, for which the “PBM E-score of 8-mer” value is 0.0489 ± 0.11. With CACTTTCG, the “PBM E-score of 8-mer” value is 0.258 ± 0.004. To AGGTTGTG belongs 0.16 ± 0.052; to AGGCGTAG, 0.0703 ± 0.0097. To AGTGCTAC belongs 0.276 ± 0.031.

Take CTGACACC: the “PBM E-score of 8-mer” value turned out to be 0.464 ± 0.0063. For CGCGCGAC, the “PBM E-score of 8-mer” value is 0.291 ± 0.025.

In the case of ACCTTTAT, the “PBM E-score of 8-mer” value amounted to 0.0337 ± 0.024. To AAGCGTGG belongs 0.0213 ± 0.089. To ATTAGCAG belongs 0.129 ± 0.045. To CAGTAAAC belongs -0.125 ± 0.0037; to AGTGTTAC, 0.3946 ± 0.0021.

For the sequence ACGTGTAA, the “PBM E-score of 8-mer” value amounted to 0.31 ± 0.0077. To CCACACCG belongs 0.134 ± 0.063; to AGCGTTCG, 0.214 ± 0.068; to CACCACCA, 0.201 ± 0.034. Next, ACTCAAAT: -0.125 ± 0.039. As to ACTTCACA, the “PBM E-score of 8-mer” value turned out to be 0.336 ± 0.011. To AACACGTT belongs 0.386 ± 0.014; to CCCAACAA, 0.0135 ± 0.11. Next, ATTTCGCA: 0.378 ± 0.0045. Next, ATTATCAG: -0.0355 ± 0.028.

On to GAACCTTA, for which the “PBM E-score of 8-mer” value was found to be -0.144 ± 0.042. To ATCCCGCG belongs -0.042 ± 0.095; to GGCGAGCA, -0.102 ± 0.048. Next, ATCAGGTC: -0.169 ± 0.12. Regarding ATTAAGTA, the “PBM E-score of 8-mer” value is -0.154 ± 0.096. To GCGTTAAC belongs 0.275 ± 0.056; to CTGACCAC, 0.0865 ± 0.013; to AGCGAACA, 0.0494 ± 0.02. Turning to ACAAGAGG, the “PBM E-score of 8-mer” value is -0.108 ± 0.048. Next, TTGTGAAA: 0.344 ± 0.027; GACAGGCA: -0.0532 ± 0.041; ATCCATTG: -0.235 ± 0.089. Next, TCTGACAA: 0.112 ± 0.048; CAACCGTG: 0.216 ± 0.013; CAGTGCGA: 0.386 ± 0.019. To GTCAACAC belongs 0.427 ± 0.012; to AGTGAGAT, 0.287 ± 0.016; to ATGTCAGC, 0.00315 ± 0.0099. Turning to CGTTCGCC, the “PBM E-score of 8-mer” value is 0.0701 ± 0.066. Next, ACTGAAAC: -0.0158 ± 0.016; GAGCTTCA: -0.137 ± 0.0098; GAAGGTAA: 0.00393 ± 0.033. To CCTAGAGG belongs -0.0482 ± 0.018; to CGTGTCAA, 0.4335 ± 0.00096; to ATTGTCGG, 0.0329 ± 0.01. To ATTCGCGC belongs 0.39 ± 0.021; to AATCGCAC, 0.381 ± 0.0051; to CGCGCTAA, 0.369 ± 0.0084. As for GGCGCGAC, the “PBM E-score of 8-mer” value came to 0.377 ± 0.025. Next, CTGTGGAC: -0.104 ± 0.0043; ACGCGTGC: 0.14 ± 0.034. As to AAACCAAG, the “PBM E-score of 8-mer” value amounted to -0.0652 ± 0.0092. On to TAAACCCA, for which the “PBM E-score of 8-mer” value worked out at -0.0858 ± 0.0046. Regarding CTAAGTGA, the “PBM E-score of 8-mer” value was 0.225 ± 0.032. As for GGGTGACA, the “PBM E-score of 8-mer” value was 0.4543 ± 0.0023. As to TCTTAGCA, the “PBM E-score of 8-mer” value is 0.2 ± 0.017. Regarding AGGTGTAC, the “PBM E-score of 8-mer” value was 0.218 ± 0.043. To AGGCACCA belongs -0.171 ± 0.024. To AGTGGAAT belongs -0.0212 ± 0.05; to TGGGTGAA, -0.158 ± 0.043; to CCGCTAAA, 0.275 ± 0.022. For the sequence CAAGGTGA, the “PBM E-score of 8-mer” value was 0.406 ± 0.0091. AGGGAACG: the “PBM E-score of 8-mer” value was 0.0301 ± 0.15. Regarding ATCACCAG, the “PBM E-score of 8-mer” value was found to be -0.0506 ± 0.043.

Turning to AGTGCTAG, the “PBM E-score of 8-mer” value was 0.358 ± 0.0077. Consider GGGTAGGA, for which the “PBM E-score of 8-mer” value was -0.205 ± 0.052. For the sequence ACGCTAAC, the “PBM E-score of 8-mer” value worked out at 0.257 ± 0.056. Next, ATGTCCGG: -0.174 ± 0.071; CCGCACCA: 0.187 ± 0.0087; AGGTGACA: 0.4826 ± 0.00079. Next, CTAACACC: 0.4751 ± 0.004. To CAGCGCGA belongs 0.203 ± 0.029; to GTGTCGGA, 0.394 ± 0.015. For ACCAGGTC, the “PBM E-score of 8-mer” value is -0.101 ± 0.039.

For the sequence AACAGGTC, the “PBM E-score of 8-mer” value came to 0.14 ± 0.036. Next, AACAACAC: 0.363 ± 0.01; ACACACCC: 0.327 ± 0.015; AACCTCGA: 0.0311 ± 0.022. To GTCACCGA belongs 0.127 ± 0.041; to TACACCGA, 0.042 ± 0.083. To CGCACAGA belongs -0.108 ± 0.087.
